Screening data from PubChem BioAssay.
Mito fusion act = qHTS Assay for Small Molecule Inhibitors of Mitochondrial Division or Activators of Mitochondrial Fusion; S. cerevisiae fusion-defective mutant growth rescue, CellTiterGlo 48 h; Potency, µM (top dose mostly 46.1 µM), for inactives: at the highest dose growth rescue (activation), actives largely listed as activators; 320,000 compounds, 0.23% hits; also: % of control where 0% means no effect; nearly all actives have a fitted effect of over 45% in size
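Luminescent cell viability in 1536-well qHTS format served as the measure of rescued growth in ts fusion-mutant S. cerevisiae cultured on non-fermentable YPEG for 48 hours at 37C.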
GLP1R cytotox = qHTS of GLP-1 Receptor Inverse Agonists: Cytotox Screen; HEK293 cAMP-luciferase reporter cells, luminescence, 24 h; Potency, µM (top dose mostly 38.3 µM), for the others: top-dose activity change, negative = inhibition, usual class: inhibitors; 410,000 compounds, 0.13% hits; AID 624418, 2012;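 also: loss of luciferase light is scored as toxicity; % is scaled to controls: 0 for no effect and ±100 for the full control effect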
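Compound-treated cells are incubated 24 hr at 37 deg C under 5% CO2 after a 12 hour attachment period, then luciferase detection reagent is added and luminescence is measured following 12 min at room temperature; lowered signal indicates toxicity.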
GLP-1R inv ag = qHTS of GLP-1 Receptor Inverse Agonists (Inhibition Mode) | AID 624417, 2012 | Potency, µM (highest dose often 38.3 µM), for the others: at the top dose activity change, negative = inhibition, actives largely listed as inhibitors | HEK293 GLP-1R CRE-luciferase, luminescence, 24 h; GLP-1R form is constitutively active | 410,000 compounds, 1.6% hits | Glucagon-like peptide 1 receptor (Homo sapiens), P43220; also: % is scaled to controls: 0 for no effect and ±100 for the full control effect; nearly all actives have a fitted effect of over 55% in size
Target sequence (P43220 whole entry, looked up): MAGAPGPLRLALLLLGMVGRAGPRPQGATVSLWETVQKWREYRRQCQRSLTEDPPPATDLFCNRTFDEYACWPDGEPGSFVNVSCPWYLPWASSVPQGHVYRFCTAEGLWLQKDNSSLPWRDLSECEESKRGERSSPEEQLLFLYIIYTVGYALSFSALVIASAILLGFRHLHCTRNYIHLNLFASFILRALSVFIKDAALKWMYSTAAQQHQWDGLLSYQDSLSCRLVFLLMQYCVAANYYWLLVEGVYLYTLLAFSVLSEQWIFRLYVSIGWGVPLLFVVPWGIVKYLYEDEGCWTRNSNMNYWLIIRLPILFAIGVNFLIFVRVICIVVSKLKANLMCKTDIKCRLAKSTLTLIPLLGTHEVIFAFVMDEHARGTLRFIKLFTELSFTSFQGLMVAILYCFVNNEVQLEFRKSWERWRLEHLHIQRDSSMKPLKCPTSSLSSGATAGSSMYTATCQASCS
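Stable HEK293 clone (constitutively active GLP-1R + cAMP-response luciferase); 200 cells/uL plated, 12 h pre-culture, compound 24 hr, 37 deg C/5% CO2; detection reagent 12 min RT; luminescence.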
BRCA1 expr act = qHTS Assay to Identify Small Molecule Activators of BRCA1 Expression; MCF7-BRCA1-FFLuc reporter, luminescence, 48 h; response scale: scaled: vehicle 0%, 10 µM genistein 100%; Potency, µM (doses to about 46.1 µM), without a hit: at the top dose activation, actives largely listed as activators; 380,000 compounds, 1.1% hits; AID 624202, 2012; also: nearly all actives have a fitted effect of over 80% in size
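Luminescence from a BRCA1-driven firefly luciferase in MCF7 cells was the read-out, taken 15 min after substrate addition following 48 h compound exposure at 37 °C. Data were normalized to a 10 microM genistein control and DMSO vehicle.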
GLP-1R agonist = qHTS of GLP-1 Receptor Agonists; Glucagon-like peptide 1 receptor (Homo sapiens), P43220; HEK293 GLP-1R CRE-luciferase, luminescence, 4-6 h; cells express a hypersensitive GLP-1R form; Potency, µM (highest dose often 45.6 µM), inactives show top-dose activation, hits mostly activators; 380,000 compounds, 0.007% hits; also: % of control where 0% means no effect
* marks the source's active call; other numbers are inactive results; ! = not active in a repeat; [ ] = another dose, or the depositor's remark. Compounds with a hit are over-represented: about 2.8% of the library has one in this group of screens. Calls follow the shape of the dose curve; as a rule, active = well fitted curve in the direction sought with a large enough effect; inconclusive = small, poorly fitted or top-dose-only effect, or another doubt; inactive = no such curve, though single readings can be large; an effect the other way counts as inactive or inconclusive. Potency is read from the fitted curve at half-maximal effect.

Screening COC(=O)N/N=C\c1ccccc1OC/C=C/c1ccccc1 returned Mito fusion act -2%, GLP1R cytotox -25%, GLP-1R inv ag inconclusive, BRCA1 expr act 11µM* and GLP-1R agonist 3%.
`CCCCN(CCCC)S(=O)(=O)c1ccc(NC(=O)c2ccc([N+](=O)[O-])cc2Cl)cc1` gave Mito fusion act 15%, GLP1R cytotox -24%, GLP-1R inv ag 4µM*, BRCA1 expr act -66% and GLP-1R agonist -8%.
Screening CCC1=NN(C(=O)c2ccccc2O)C(O)(c2ccccc2)C1 (configuration not stated) returned Mito fusion act -7%, GLP1R cytotox 17%, GLP-1R inv ag inconclusive, BRCA1 expr act -46% and GLP-1R agonist -2%.
`O=C(NCCc1ccccc1)c1cc(S(=O)(=O)N2CCOCC2)ccc1F` gave Mito fusion act 2%, GLP1R cytotox 5%, GLP-1R inv ag -4%, BRCA1 expr act 43% and GLP-1R agonist 23%.
Screening O=C(C=Cc1ccc2c(c1)OCO2)c1ccccc1 returned GLP1R cytotox -17%, GLP-1R inv ag -27%, BRCA1 expr act 55% and GLP-1R agonist 4%.
Screening Nc1nc(CSc2n[nH]c(-c3ccccc3)n2)nc(Nc2ccccc2)n1 returned Mito fusion act -1%, GLP1R cytotox 20%, GLP-1R inv ag 4%, BRCA1 expr act -33% and GLP-1R agonist -5%.
For O=C(Cn1cc(COc2ccc3ccc(=O)oc3c2)nn1)c1ccc(O)cc1 the results were GLP1R cytotox 15%, GLP-1R inv ag -2%, BRCA1 expr act 10% and GLP-1R agonist 3%.
For Cc1cccc(N(C(=O)c2nsc(Cl)c2Cl)C(C(=O)NC2CCCC2)c2ccc(O)cc2)c1C (configuration not stated) the results were Mito fusion act -2%, GLP1R cytotox -21%, GLP-1R inv ag 8.9µM*, BRCA1 expr act -88% and GLP-1R agonist -12%.
For CCN(CC)CC(=O)Nc1scc2c1c(=O)oc1ccccc12 the results were Mito fusion act 8%, GLP1R cytotox 12%, GLP-1R inv ag 31%, BRCA1 expr act 11µM* and GLP-1R agonist inconclusive.
`Cc1cc(C(=O)N/N=C/C=C/c2ccccc2)n[nH]1` gave Mito fusion act -2%, GLP1R cytotox 2%, GLP-1R inv ag 3%, BRCA1 expr act 0% and GLP-1R agonist 1%.
For Cc1ccc(S(=O)(=O)Nc2ccccc2CNc2ncc(Br)cc2Br)cc1 the results were Mito fusion act 0%, GLP1R cytotox 6%, GLP-1R inv ag 10µM*, BRCA1 expr act -65% and GLP-1R agonist -2%.
`N/C(=N\OC(=O)Cc1cccc2ccccc12)c1ccccn1` gave Mito fusion act 1%, GLP1R cytotox inconclusive, GLP-1R inv ag inconclusive, BRCA1 expr act 81% and GLP-1R agonist 24%.
`C/C(=C\c1ccccc1)C(=O)Nc1nccs1` gave Mito fusion act inconclusive, GLP1R cytotox 4%, GLP-1R inv ag inconclusive, BRCA1 expr act 3.2µM* and GLP-1R agonist 12%.
For CCC(C)Sc1ccc(-c2nc3cc(C)ccn3c2NC2CCCCC2)cc1 (configuration not stated) the results were GLP1R cytotox 6%, GLP-1R inv ag 10µM*!, BRCA1 expr act -6% and GLP-1R agonist 0%.
`COCCn1c(C)cc(C(=O)CSc2ccc(NC(C)=O)cc2)c1C` gave Mito fusion act 1%, GLP1R cytotox 4%, GLP-1R inv ag 0%, BRCA1 expr act 7.1µM* and GLP-1R agonist -4%.
Screening CCCCN(c1ccccc1)S(=O)(=O)N(C)C returned Mito fusion act 0%, GLP1R cytotox -6%[7.66 µM], GLP-1R inv ag -11%[7.66 µM], BRCA1 expr act -16% and GLP-1R agonist 0%.
Screening Nc1nc(Sc2ccc([N+](=O)[O-])c3nonc23)c2[nH]cnc2n1 returned GLP1R cytotox 8.9µM*, GLP-1R inv ag inconclusive, BRCA1 expr act -92% and GLP-1R agonist 7%.
CCC(Oc1ccccc1)C(=O)N(C)CC(=O)N(CC(C)C)c1c(N)n(CC(C)C)c(=O)[nH]c1=O (configuration not stated) was read as Mito fusion act 2%, GLP1R cytotox 6%, GLP-1R inv ag -3%, BRCA1 expr act -30% and GLP-1R agonist -6%.
`COC(=O)c1[nH]c2ccc(C)cc2c1NC(=O)CN1CCN(C(=O)c2ccccc2)CC1` gave Mito fusion act 1%, GLP1R cytotox inconclusive, GLP-1R inv ag -32%, BRCA1 expr act -30% and GLP-1R agonist 0%.
For O=C(Nc1ccc2c(c1)N(S(=O)(=O)c1cccs1)CCC2)c1c(F)cccc1F the results were Mito fusion act 17%, GLP1R cytotox -2%, GLP-1R inv ag inconclusive, BRCA1 expr act -42% and GLP-1R agonist 0%.
For CCOC(=O)c1cccc(NC(=O)CCn2c(-c3ccc(F)cc3)cc(C(=O)OCC)c2C)c1 the results were GLP1R cytotox -1% and GLP-1R inv ag 10µM*.
`N#Cc1ccccc1OCC(=O)N1N=C(c2cccs2)CC1c1ccco1` (configuration not stated) gave Mito fusion act 15%, GLP1R cytotox 3%, GLP-1R inv ag inconclusive, BRCA1 expr act 50% and GLP-1R agonist inconclusive.
`COc1ccc2cc3cc(C(=O)N4CCN(Cc5ccc6c(c5)OCO6)CC4)oc3nc2c1` gave Mito fusion act 13%, GLP1R cytotox -16%, GLP-1R inv ag 10µM*, BRCA1 expr act -29% and GLP-1R agonist -8%.
`S=C(NCc1cccs1)Nc1cccc2ccccc12` gave Mito fusion act 8%, GLP1R cytotox -8%, GLP-1R inv ag inconclusive, BRCA1 expr act 0% and GLP-1R agonist 4%.
For CN(C)CCCn1c(=O)n(CCc2ccccc2)c(=O)c2c3c(sc21)CCCCC3 the results were Mito fusion act -19%, GLP1R cytotox 20%, GLP-1R inv ag inconclusive, BRCA1 expr act 3% and GLP-1R agonist 11%.
